Experiment [1] can be described thus: qHTS assay to test for compound auto fluorescence at 535 nm (green) in HEK293 cells (AID 720680).
Experiment [2] is described as follows: qHTS assay to test for compound auto fluorescence at 460 nm (blue) in HEK293 cell free culture (AID 720681). Further: potency means the concentration at half of the fitted maximal effect. The method, boiled down:
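Test compounds were pinned into cell-free culture medium (DMEM with 10% FBS) and fluorescence was read directly at Ex/Em 405/460 nm. Signals were expressed as fluorescence equivalents of triamterene, with DMSO vehicle as control.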
On the technique in general: Quantitative high-throughput screening tests each substance at several concentrations.

Experiment [3] in a line: qHTS assay to test for compound auto fluorescence at 535 nm (green) in HEK293 cell free culture (AID 720682). An outline of the steps: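 Using fluorescein as calibrant, autofluorescence was quantified at 485/535 nm in cell-free DMEM containing 10% FBS after pintool addition of compound or vehicle.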
Experiment [4] can be described thus: qHTS assay to test for compound auto fluorescence at 590 nm (red) in HEK293 cell free culture (AID 720683). An outline of the steps:
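Tox21 10K library compounds were pinned into cell-free DMEM with 10% FBS and fluorescence was read at excitation 540 nm. Activity is expressed as Rose Bengal sodium equivalency.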

Experiment [5] can be described thus: qHTS assay to test for compound auto fluorescence at 590 nm (red) in HepG2 cell free culture (AID 720684). The method, boiled down: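 Ex 540 / Em 590 nm read of compound in cell-free MEM (10% FBS). Rose Bengal sodium reference.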
A short description of experiment [6]: qHTS assay to test for compound auto fluorescence at 460 nm (blue) in HepG2 cell free culture (AID 720685). Further: potency means the concentration at half of the fitted maximal effect. An outline of the steps:
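Cell-free plates of MEM plus 10% FBS received 23 nL compound or DMSO vehicle; blue-channel (405/460 nm) intensity scored against triamterene as reference fluorophore.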

The nature of experiment [7]: qHTS assay to test for compound auto fluorescence at 535 nm (green) in HepG2 cell free culture (AID 720686).
Experiment [8] in a line: qHTS assay to test for compound auto fluorescence at 460 nm (blue) in HepG2 cells (AID 720687). Further: potency means the concentration at half of the fitted maximal effect. An outline of the steps:
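Cells (2,000/well in MEM with 10% FBS) attached overnight at 37 C, then were exposed to compound or DMSO for 1 hr at 37 C, 5% CO2. Fluorescence read at Ex/Em 405/460 nm, expressed as triamterene-equivalent signal.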

Experiment [9] has as its target Glucocorticoid receptor (Homo sapiens) (UniProt P04150). Description: qHTS assay to identify small molecule agonists of the glucocorticoid receptor (GR) signaling pathway (AID 720691; active means well fitted activation curve with a large enough effect in the signal ratio in the repeat runs, not every such curve was filed as active; the % refers to the signal ratio). Particulars: GR-bla HeLa, beta-lactamase reporter ratio, 18 h; activation: at 62.4 µM (top of the series). An outline of the steps: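 Compounds in DMSO, alongside positive controls, were added to GR-bla HeLa reporter cells and incubated 18 h at 37 C; GRE-driven beta-lactamase was detected by fluorescence after 2 h with FRET substrate at room temperature.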

SMILES strings stand for the structures. Unmarked numbers belong to inactive results. Records with an inconclusive call do not appear. Calls of active or inactive are those of the source. Unless noted, the call rests on the fitted dose curve; in most records, active means well fitted curve in the direction sought with a large enough effect in the repeat runs; inconclusive means weak or mixed curves; inactive means flat fitted curve, though single readings scatter.
On the % scale 0 is the no-effect control and ±100 the full control effect; tags describe the fitted curve by direction and shape or compound fluorescence and quenching.

Sequence of Glucocorticoid receptor (Homo sapiens) (P04150 whole entry, looked up): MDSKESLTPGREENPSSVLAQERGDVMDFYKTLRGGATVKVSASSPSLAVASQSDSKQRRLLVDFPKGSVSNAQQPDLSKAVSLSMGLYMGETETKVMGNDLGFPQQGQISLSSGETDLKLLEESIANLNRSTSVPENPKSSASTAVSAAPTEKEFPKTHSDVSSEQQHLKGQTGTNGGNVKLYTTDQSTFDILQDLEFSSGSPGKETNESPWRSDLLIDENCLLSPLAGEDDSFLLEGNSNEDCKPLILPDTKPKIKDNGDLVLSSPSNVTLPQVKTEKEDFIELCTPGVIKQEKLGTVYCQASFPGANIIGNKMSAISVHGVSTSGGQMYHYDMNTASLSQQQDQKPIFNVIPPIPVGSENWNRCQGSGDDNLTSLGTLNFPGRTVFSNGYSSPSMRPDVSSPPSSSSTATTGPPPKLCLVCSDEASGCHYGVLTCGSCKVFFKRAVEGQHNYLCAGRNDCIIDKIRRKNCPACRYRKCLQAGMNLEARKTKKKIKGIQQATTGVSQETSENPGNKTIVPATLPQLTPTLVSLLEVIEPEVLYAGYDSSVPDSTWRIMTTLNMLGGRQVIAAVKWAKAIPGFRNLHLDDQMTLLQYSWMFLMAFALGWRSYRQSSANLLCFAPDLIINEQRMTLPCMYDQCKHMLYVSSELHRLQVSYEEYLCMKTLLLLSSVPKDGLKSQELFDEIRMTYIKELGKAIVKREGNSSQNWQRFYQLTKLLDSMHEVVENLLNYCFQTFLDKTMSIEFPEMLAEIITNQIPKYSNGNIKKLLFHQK

For `Oc1cccc(-c2c3nc(c(-c4cccc(O)c4)c4ccc([nH]4)c(-c4cccc(O)c4)c4nc(c(-c5cccc(O)c5)c5ccc2[nH]5)CC4)C=C3)c1`, the call in [1] and in experiment [3] was inactive. For the same molecule, the Potency result in experiment [2], in experiment [4], in experiment [5], in experiment [6], in experiment [7] and in experiment [8] was “inactive” in each case.

As to `CN(C)C(=O)C1(N2CCCCC2)CCN(CC[C@@]2(c3ccc(Cl)c(Cl)c3)CN(C(=O)c3ccccc3)CCO2)CC1`, the call in experiment [1] and in experiment [3] was inactive. For the same molecule, the Potency result in [2], in [4], in experiment [5], in experiment [6], in experiment [7] and in [8] was “inactive” in each case.

With `OCCN(CCO)c1nc(N2CCCCC2)c2nc(N(CCO)CCO)nc(N3CCCCC3)c2n1`, the molecule was classed as inactive in experiment [1] and in experiment [3]. The Potency in experiment [2] is 12.6 µM (active); in [6], 12.6 µM [fluorescent] (active); in [8] it was 12.6 µM [fluorescent] (active). Further, the Potency entry in experiment [4], in experiment [5] and in experiment [7] was “inactive” in each case.

`O=C(c1ccc(F)cc1)C1CCN(CCn2c(=O)[nH]c3ccccc3c2=O)CC1`: the molecule was called inactive in experiment [1] and in [3]. Also, the Potency entry in experiment [2], in experiment [4], in [5], in experiment [6], in [7] and in experiment [8] was “inactive” throughout. The Potency entry in experiment [9] was “inactive”.

As for `O=c1[nH]sc2ccccc12`, the molecule was classed as inactive in experiment [1] and in experiment [3]. In addition, the Potency entry in experiment [2], in experiment [4], in experiment [5], in experiment [6], in [7] and in experiment [8] was “inactive” throughout.

For `CNC(=O)c1ccccc1`, the outcome in experiment [1] and in experiment [3] was inactive. Besides, the Potency result in experiment [2], in [4], in [5], in [6], in experiment [7] and in experiment [8] was “inactive” throughout. Further, the Potency entry in experiment [9] was “inactive”.

Turning to `NC(=O)CC[C@@H]1NC(=O)[C@H](Cc2ccccc2)NC(=O)[C@H](Cc2ccc(O)cc2)NC(=O)CCSSC[C@@H](C(=O)N2CCC[C@H]2C(=O)N[C@@H](CCCN=C(N)N)C(=O)NCC(N)=O)NC(=O)[C@H](CC(N)=O)NC1=O`, the molecule was classed as inactive in [1] and in experiment [3]. In addition, the Potency result in experiment [2], in experiment [4], in [5], in experiment [6], in experiment [7] and in experiment [8] was “inactive” each time.

As to `OCCN1CCN(CC/C=C2/c3ccccc3Sc3ccc(C(F)(F)F)cc32)CC1`, the molecule was called inactive in experiment [1] and in experiment [3]. Also, the Potency entry in [2], in experiment [4], in experiment [5], in [6], in experiment [7] and in experiment [8] was “inactive” throughout.

On to `CC(C)(C)C(=O)OCOC(=O)[C@@H]1N2C(=O)[C@@H](NC(=O)[C@H](N)c3ccccc3)[C@H]2SC1(C)C`, for which the fluorescence, % of fluorescein in experiment [1] is -0.024% [at 18.6 µM]. In addition, the fluorescence, % of fluorescent control in experiment [2] was 0.0397% [at 18.6 µM]; in experiment [4], 0.0827% [at 18.6 µM]; in experiment [6] it was 0.014% [at 18.6 µM]; in [8] it was 0.061% [at 18.6 µM]. Besides, in experiment [3], the activity change is 0.023% [at 18.6 µM]. In addition, the fluorescence, % of Rose Bengal in experiment [5] was -0.0322% [at 18.6 µM]. Also, in experiment [7], the fluorescence, % of fluorescein control is -0.0041% [at 18.6 µM].

For the molecule `CCCCCCCCOC(=O)c1ccc(O)cc1`, the call in experiment [1] and in [3] was inactive. In addition, the Potency result in experiment [2], in experiment [4], in experiment [5], in [6], in experiment [7] and in experiment [8] was “inactive” each time.

Consider `O=C1c2c(O)ccc(Nc3ccc(CCO)cc3)c2C(=O)c2c([N+](=O)[O-])ccc(O)c21`, for which the outcome in [1] and in [3] was inactive. Further, the Potency result in [2], in experiment [4], in [5], in experiment [6], in [7] and in [8] was “inactive” in each case. In experiment [9], the Potency result was “inactive”.

Take `CCCC1O[C@@H]2C[C@H]3[C@@H]4CCC5=CC(=O)C=C[C@]5(C)[C@H]4[C@@H](O)C[C@]3(C)[C@]2(C(=O)CO)O1` (stereo not given in full): the result in experiment [1] and in [3] was inactive. For the same molecule, the Potency entry in [2], in experiment [4], in experiment [5], in experiment [6], in experiment [7] and in experiment [8] was “inactive” throughout.

For the molecule `O=C(OCC1CO1)C1CCCCC1C(=O)OCC1CO1` (stereo not given), the molecule was classed as inactive in experiment [1] and in experiment [3]. The Potency result in experiment [2], in [4], in [5], in experiment [6], in experiment [7] and in experiment [8] was “inactive” in each case. Also, the Potency result in experiment [9] is “inactive”.

Consider `Cc1c(C)c2c(c(C)c1O)CCC(C)(COc1ccc(CC3SC(=O)NC3=O)cc1)O2` (stereo not given), for which the molecule was called inactive in experiment [1] and in experiment [3]. In addition, the Potency entry in [2], in [4], in experiment [5], in experiment [6], in experiment [7] and in experiment [8] was “inactive” in each case.

Consider `NNc1nc(-c2ccccc2)cs1`, for which the molecule was called inactive in experiment [1] and in experiment [3]. Also, the Potency entry in [2], in experiment [4], in experiment [5], in experiment [6], in experiment [7] and in experiment [8] was “inactive” throughout. In addition, in experiment [9], the Potency result was “inactive”.

As for `CCCCCCCCCOC(=O)c1ccc(O)cc1`, the call in experiment [1] and in experiment [3] was inactive. In addition, the Potency result in experiment [2], in [4], in [5], in experiment [6], in experiment [7] and in experiment [8] was “inactive” in each case.

`OCCCCCCCCCCCCBr`: the molecule was called inactive in [1] and in experiment [3]. The Potency entry in [2], in experiment [4], in [5], in [6], in experiment [7] and in experiment [8] was “inactive” in each case. The Potency result in experiment [9] is “inactive”.

In the case of `CSc1cnc(C)cn1`, the molecule was called inactive in experiment [1] and in experiment [3]. The Potency result in experiment [2], in experiment [4], in experiment [5], in [6], in [7] and in experiment [8] was “inactive” each time. In addition, the Potency entry in [9] is “inactive”.

In the case of `Cc1onc(-c2c(Cl)cccc2Cl)c1C(=O)N[C@@H]1C(=O)N2[C@@H]1SC(C)(C)[C@@H]2C(=O)O`, the result in [1] and in experiment [3] was inactive. Besides, the Potency result in experiment [2], in experiment [4], in [5], in experiment [6], in experiment [7] and in experiment [8] was “inactive” in each case. In experiment [9], the Potency entry was “inactive”.

The values are drawn from PubChem BioAssay (Tox21).
